From PubChem BioAssay
HCT116 PTEN-null: PTEN-deleted cell growth suppression; actives 1.2% (n = 140,000); HCT116 PTEN-null viability, CellTiter-Glo, 60 h; hits give low values; viability, % at 10 µM;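 active means viability at or below a set limit, 4 SD under the median of all tested compounds, cut at about 3.7% in these data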;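 further: PTEN knockout HCT116 line with beta catenin targeted HCT116 as companion control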
INS promoter inh: TRM-6 insulin promoter activity inhibition | TRM-6 cells (human fetal islet line), insulin promoter-eGFP reporter, imaging; reporter expression induced with tamoxifen | inhibition, % at 2 µM | actives 0.9% (n = 130,000);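 active means inhibition above the mean plus 3 SD, with well images judged a real hit on visual review, cut at about 60% in these data, passing the limit was not always enough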
L major viab: reduces viability of Leishmania major promastigotes; actives 9% (n = 200,000); AID 1063; inhibition, % at 10 µM; resazurin fluorescence viability; in the data active means inhibition above about 50%;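 further: promastigotes grown with compound for 44 hours at 28 °C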
Ins promoter up: MIN6 insulin promoter up-regulation; MIN6 insulin promoter-GFP reporter, high-content imaging; hits give high values; z-score at 5 µM; actives 0.3% (n = 190,000);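 active means z-score above 3 at 5 µM with at least 500 cells counted in the well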
HCT116 bCat-KO: beta-catenin-lacking colon tumor cell growth suppression; HCT116 beta-catenin knockout viability, CellTiter-Glo, 60 h; hits give low values; viability, % at 10 µM; AID 818; actives 1.5% (n = 140,000);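 active means viability at or under a set limit, the compound median less 4 SD, cut at about 6% in these data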;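 further: 0% = Hyamine 1622 control at 20 µM and 100% = untreated cell control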
Autophagy HCS: autophagy modulation, high-content screen | actives 0.98% (n = 190,000) | MEF GFP-LC3 puncta imaging; test concentration mostly 10 µM | AID 463193 | calls only at 10 µM (by protocol);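 active means percentage of spot-positive cells more than 3 SD above its plate mean, without a fluorescence outlier flag or 80% toxicity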;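 further: spot-positive cell cutoff set from DMSO-treated cells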
Starred values were filed as active, the others as inactive; i = inactive; ? = inconclusive; nt = no result given; + = active, no number. This is a sample that favours compounds with a hit; in the whole collection about 9.6% have one here.

SMILES | HCT116 PTEN-null | INS promoter inh | L major viab | Ins promoter up | HCT116 bCat-KO | Autophagy HCS
COc1cc2c(cc1OC)C(C)N(C(=O)Cn1ncc3c1-c1ccccc1OC3)CC2 (centres undefined) | 69.8 | nt | -1.9 | 0.08 | 70.9 | nt
Cc1cc(C)nc(NC(=NCCc2c[nH]c3ccccc23)NC(=O)Nc2ccc(Cl)c(Cl)c2)n1 | 40.1 | -36.1 | 98.2* | -0.78 | 47.7 | i
CCOc1ccc(/C=N/NC(=O)c2csc(C)c2C)c(OCC)c1 | 96.5 | -8.3 | 6.8 | 0.89 | 101.0 | i
O=C(N/N=C/c1ccc(Br)cc1)c1ccc(F)cc1 | 79.4 | nt | -4.5 | 0.46 | 77.3 | i
C=CCN(CC=C)C(=S)NC(=O)c1ccc(OC)c(Br)c1 | 13.6 | 9.8 | 1.8 | nt | 10.4 | i
O=C(CCn1nc(-c2ccc(Cl)cc2)c2ccccc2c1=O)Nc1cccnc1 | nt | nt | 61.7* | 0.12 | nt | i
COc1cc(C(C)=O)ccc1Oc1ncnc2c1cnn2-c1cccc(Cl)c1 | 70.3 | 39.3 | 52.0* | 0.13 | 62.9 | i
c1ccc(N/N=C2\CCCc3ccccc32)nc1 | nt | 0.0 | 17.8 | 0.1 | nt | i
CC1CCN(C(=O)CCc2ccc(S(=O)(=O)NC(C)C)cc2)CC1 | 87.5 | 64.3 | 3.7 | nt | 103.2 | i
CCOC(=O)c1ccc(NC(=O)c2cc3ccccc3o2)cc1 | 107.9 | 63.0* | -7.6 | nt | 108.5 | i
O=C1c2oc3ccccc3c(=O)c2C(c2ccc(O)cc2)N1c1nccs1 (centres undefined) | nt | 16.7 | 0.7 | -0.26 | nt | i
Cc1sc2ccccc2[n+]1CCC(C)S(=O)(=O)[O-] (centres undefined) | 91.2 | -8.7 | -4.1 | nt | 106.5 | i
Cc1c(C(=O)NCC2CCCO2)oc2ccc(S(=O)(=O)N3CCCC3)cc12 (centres undefined) | 101.3 | -46.1 | -7.5 | 0.34 | 95.8 | i
Cc1ccc(/C=C/C(=O)Nc2cc(C)on2)cc1 | 60.4 | ? | -3.6 | 0.33 | 52.3 | i
c1ccc(-c2nnc(CSc3nnc(-c4cccs4)o3)o2)cc1 | 75.1 | nt | -5.5 | nt | 75.7 | i
CCCN1CCC(=NNc2ccc(S(=O)(=O)N(CC)CC)cc2[N+](=O)[O-])CC1 | nt | nt | 100.0* | 0.76 | nt | i
O=S(=O)(Nc1cccc2cccnc12)c1ccc(S(=O)(=O)N2CCCC2)cc1 | 3.8* | nt | 99.2* | 0.22 | 8.7 | i
COc1ccccc1-c1cc(C(=O)NN)[nH]n1 | nt | nt | nt | 1.12 | nt | nt
COc1ccc(-c2csc3ncnc(Cl)c23)cc1 | nt | nt | 5.6 | 0 | nt | i
Cc1ccc(S(=O)(=O)N(CCCO)CC(O)CON=C2c3ccccc3-c3ccccc32)cc1 (centres undefined) | 46.5 | nt | 100.3* | -1.96 | 55.0 | i
Cc1ccc(C(C#N)c2ccc(C(=O)c3ccc(F)cc3)cc2)cc1 (centres undefined) | 46.2 | -9.4 | 54.4* | -4.77 | 25.0 | i
CC1CCC(C(C)C)C(OC(=O)CSc2nnc(N)s2)C1 (centres undefined) | 80.4 | -5.6 | 63.7* | -0.62 | 72.2 | i
CSc1nncc(/C(C)=N/O)n1 | 96.3 | 25.7 | -2.0 | 0.42 | 96.8 | i
CCOC(=O)c1c(NC(=O)C2=C(C)NC(=S)NC2c2ccc(C)cc2)sc(C)c1C (centres undefined) | 67.5 | nt | 80.6* | -0.93 | 76.6 | i
CC(C)(C)n1nnnc1C(c1ccccn1)N(Cc1ccccc1)Cc1ccc(Cl)cc1 (centres undefined) | 18.0 | nt | 53.4* | -1.11 | 12.2 | i
SMILES | HCT116 PTEN-null | INS promoter inh | L major viab | Ins promoter up | HCT116 bCat-KO | Autophagy HCS
CCCc1nc2ccccc2c(C(=O)OC(C)C(=O)NCc2ccc3c(c2)OCO3)c1CC (centres undefined) | 48.1 | -6.2 | 13.1 | -0.25 | 44.6 | i
COC(=O)c1ccccc1OCCN1CCCCCC1 | nt | -76.5 | 5.2 | 0.58 | nt | i
COC(=O)c1cn(NC(=O)/C=C/c2cccc(OC)c2OC)c(=O)c2ccccc12 | 86.2 | -44.8 | -6.8 | -0.19 | 87.2 | i
CCOC(=O)C1=C(O)/C(=C\c2ccc(CNS(=O)(=O)c3ccc(Br)cc3)o2)N=C1C | 97.2 | 2.7 | 65.9* | -0.34 | 86.7 | i
O=C(Nc1ccc(Cl)cc1)NC1CCCC1Cc1ccco1 (centres undefined) | 2.9* | nt | 24.1 | 0.01 | 9.6 | i
Cc1ccc(-c2nnc(-c3cccc(NC(=O)c4cccs4)c3)o2)cc1 | 89.4 | 14.3 | 8.9 | nt | 98.2 | i
O=C(/C=C/c1ccc(Cl)cc1)NC(=S)Nc1ccc(CN2CCOCC2)cc1 | 48.1 | nt | 4.4 | -0.74 | 53.2 | i
CN(C)N1C(N)=C(C#N)C(c2ccsc2)C2=C1CCCC2=O (centres undefined) | 94.1 | 29.4 | 34.3 | -0.51 | 96.1 | i
c1ccc(-c2nc(NCc3cccnc3)c3ccccc3n2)cc1 | 72.0 | nt | 80.1* | -1.05 | 76.1 | i
CCCN1C(=O)/C(=C/C=C2\N(CC)c3ccccc3C2(C)C)SC1=S | 85.2 | -17.8 | 14.3 | nt | 75.1 | +
O=S(=O)(c1ccc(OCC(O)CNCc2ccco2)c(Cl)c1)N1CCOCC1 (centres undefined) | 99.0 | nt | -4.3 | 0.83 | 97.1 | i
Cc1ccc(S(=O)(=O)NCC(c2cccnc2)N2CCOCC2)cc1 (centres undefined) | nt | -65.0 | 6.2 | nt | nt | i
Cc1csc(NC(=O)CCc2c(C)nc3cc(-c4ccc(Cl)cc4)nn3c2C)n1 | 45.8 | 0.0 | 6.1 | -1.6 | 54.1 | i
CCS(=O)(=O)N1CCC(c2nc(-c3ccc(C)cc3)no2)CC1 | 90.6 | nt | -7.5 | nt | 95.9 | i
Oc1c(Cl)cc(Cl)c2cccnc12 | nt | -9.1 | 96.0* | nt | nt | i
O=C(CSc1nc(N2CCCCC2)nc(N2CCCCC2)n1)N1CCc2ccccc21 | 90.7 | -341.9 | -3.4 | -0.32 | 90.5 | i
Cc1cccc(C(=O)O/N=C/c2c(N3CCOCC3)n(C)c3ccccc23)c1 | 16.4 | nt | 98.9* | -0.63 | 33.2 | i
COc1ccc(NS(=O)(=O)c2cc(NC(=O)c3ccc(C)o3)ccc2N2CCCCC2)cc1 | 80.2 | 21.6 | 99.0* | -2.59 | 73.5 | i
COc1ccc(C2CC(c3ccc(F)cc3)Nc3nc(N)nn32)cc1OC (centres undefined) | 95.2 | nt | -3.5 | 0.6 | 82.4 | nt
O=C(CN1CCN(c2ncc(C(F)(F)F)cc2Cl)CC1)N1CCN(c2ncc(C(F)(F)F)cc2Cl)CC1 | 46.6 | 25.8 | 50.3* | 0.3 | 24.0 | i
COC(=O)[C@@]1(Cc2ccc(F)cc2)[C@H]2c3cc(C(=O)N(C)C)n(Cc4ccc(OC(F)(F)F)cc4)c3C[C@H]2CN1C(=O)c1ccccc1 | 11.2 | 20.0 | 82.8* | -0.46 | 6.6 | i
COc1ccc(Nc2ncccc2C(=O)Nc2ccccc2)cc1 | 80.2 | 50.0 | 27.6 | 1.06 | 100.0 | +
Cc1cc(C)cc(C(=O)OCC(=O)NCc2cccs2)c1 | 78.0 | 23.1 | -1.5 | 0.27 | 69.2 | i
COc1nc2ccccc2nc1OC | nt | nt | -6.0 | 0.22 | nt | i
